Assay results: the supplement of paper PMC7156485

What was measured:
Conditions in all cases: concentration: 10 µM; 24 h
HCC1569 [1] = assay: cell number relative to DMSO (% of DMSO); higher = more cells (less growth inhibition / toxicity)
Outline: (§1)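 Cells were seeded at 800 per well in 384-well plates with RPMI containing 10% FBS; both HCC1569 and TDF lines were used. Compounds were added at 10 µM for 24 h at 37 °C, in triplicate, before fixation in 3.7% formaldehyde and staining with a rabbit anti-H1.0 antibody, an AlexaFluor 647 secondary and DAPI. H1.0 nuclear intensity or cell number is reported as percent of the plate control using the median of replicates, and HCC1569 values were smoothed for positional effects.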

TDF [2] = assay: as above
Outline: as §1

TDF [3] = assay: H1.0 immunofluorescence intensity relative to DMSO (% of DMSO); higher = stronger H1.0 induction, active = 120 or more
Outline: as §1

HCC1569 [4] = assay: H1.0 immunofluorescence intensity relative to DMSO (% of DMSO); higher = stronger H1.0 induction, active = 140 or more
Outline: as §1
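Wherever H1.0 immunofluorescence intensity relative to DMSO is given: TDF is a line of transformed human dermal fibroblasts of mesenchymal origin.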
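Wherever cell number relative to DMSO is given: TDF denotes transformed human dermal fibroblasts of mesenchymal origin.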

| SMILES | cell number (HCC1569 [1]) | cell number (TDF [2]) | H1.0 immunofluorescence intensity (TDF [3]) | H1.0 immunofluorescence intensity (HCC1569 [4]) |
| --- | --- | --- | --- | --- |
| COc1ccc(C2CC(c3ccccc3)=NN2c2ccc(S(N)(=O)=O)cc2)cc1 (centres undefined) | 95.8 | 97.9 | 91.3 (inactive) | 114 (inactive) |
| CCN1CCCC1CNC(=O)c1c(O)c(Cl)cc(Cl)c1OC (stereo not drawn) [S(-)-Raclopride] | 102 | 97.5 | 95.7 (inactive) | 104 (inactive) |
| CC1(C2CCCC2)Cc2cc(OCC(=O)O)c(Cl)c(Cl)c2C1=O (centres undefined) | 103 | 107 | 91.9 (inactive) | 84.5 (inactive) |
| CCNC(=O)CC[C@H](N)C(=O)O [L-Theanine] | 103 | 103 | 102 (inactive) | 95.6 (inactive) |
| CCN(CC)CCOCCOC(=O)C1(c2ccccc2)CCCC1.O=C(O)CC(O)(CC(=O)O)C(=O)O [Carbetapentane citrate] | 86.4 | 89 | 107 (inactive) | 97.4 (inactive) |
| CC(N)C12CC3CC(CC(C3)C1)C2 (centres undefined) [Rimantadine] | 99.7 | 107 | 93.4 (inactive) | 112 (inactive) |
| CCCCCCCCCCCCCCCCCCCCCC(=O)O [Docosanoic acid] | 101 | 104 | 101 (inactive) | 101 (inactive) |
| OC1c2ccccc2N=C2CCCN21 (centres undefined) [Peganole] | 95 | 93.7 | 95.3 (inactive) | 91.1 (inactive) |
| CC1(C)SC2C(NC(=O)COc3ccccc3)C(=O)N2C1C(=O)[O-] (centres undefined) [Pencillin V] | 100 | 101 | 87.4 (inactive) | 112 (inactive) |
| Cl.O=c1cc(N2CCOCC2)oc2c(-c3ccccc3)cccc12 | 87.7 | 91.7 | 86.9 (inactive) | 141 (active) |
| CCCCCCCCCCCC=CCC=CCCCC(=O)O [5(Z), 8(Z)-Eicosadienoic acid] | 101 | 96.9 | 99.9 (inactive) | 99.3 (inactive) |
| COc1cc(Br)c(CC2c3cc(OC)c(OC)cc3CCN2C)cc1OC (racemic) | 99.7 | 98.5 | 97.8 (inactive) | 97.6 (inactive) |
| O=C(O)c1cc(=O)c2ccccc2[nH]1 [Kynurenic acid] | 107 | 106 | 91.3 (inactive) | 94.5 (inactive) |
| O=c1c(-c2ccc(O)cc2)coc2cc(OC3OC(CO)C(O)C(O)C3O)cc(O)c12 (centres undefined) [Genistin] | 103 | 104 | 93 (inactive) | 86.4 (inactive) |
| C=CC(=O)Nc1cc2c(Nc3ccc(F)c(Cl)c3)ncnc2cc1OCCCN1CCOCC1.Cl.Cl [Canertinib] | 75.8 | 87.4 | 108 (inactive) | 125 (inactive) |
| CC(CCc1ccc(O)cc1)NCCc1ccc(O)c(O)c1.Cl (centres undefined) [Dobutamine hydrochloride] | 101 | 95.7 | 85.4 (inactive) | 91 (inactive) |
